An excerpt weighted towards active compounds, which were near 12% of everything screened.
L3MBTL1 inh – qHTS Assay for the Inhibitors of L3MBTL1. Lethal(3)malignant brain tumor-like protein 1 (Homo sapiens), Q9Y468. AlphaScreen L3MBTL1–H3K9me1 peptide binding. Potency, µM (doses to about 57.1 µM), most hits filed as inhibitors. 0.66% of 230,000 active. AID 485360, 2010; note: nearly all actives have a fitted effect of over 60% in size
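L3MBTL1 50 nM + b-AHA-H3(1-15)K9me1 75 nM, 30 min RT; compound added, 30 min RT; streptavidin donor/Ni-chelate acceptor beads 10 ug/mL each final, 30 min RT dark; AlphaScreen read.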
HP1b binding inh – HTS for Inhibitors of HP1-beta Chromodomain Interactions with Methylated Histone Tails | Chromobox protein homolog 1 (Homo sapiens), P83916 | AlphaScreen HP1-beta / biotin-H3K9me3 peptide binding | Potency, µM (titrated, usually from 114 µM), hits mostly inhibitors | 0.56% of 390,000 active | AID 540317, 2011; note: nearly all actives have a fitted effect of over 70% in size
Target sequence (P83916 whole entry, looked up): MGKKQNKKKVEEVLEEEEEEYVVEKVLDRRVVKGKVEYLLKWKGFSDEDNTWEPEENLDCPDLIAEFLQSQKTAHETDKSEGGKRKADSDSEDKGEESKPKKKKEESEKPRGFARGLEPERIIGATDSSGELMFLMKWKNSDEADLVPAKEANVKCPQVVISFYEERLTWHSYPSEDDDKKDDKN
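AlphaScreen: HP1-beta (50 nM) preformed 30 min with biotin-H3(1-18)K9me3 peptide (50 nM) in PBS pH 7.4, 0.01% Tween-20. Compound added for 30 min at RT, then streptavidin donor/nickel chelate acceptor beads (10 ug/mL) for 30 min.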
Sfp inh – qHTS Assay for Inhibitors of Bacillus subtilis Sfp phosphopantetheinyl transferase (PPTase) | 4'-phosphopantetheinyl transferase ffp (Bacillus subtilis), Q9F4F7 | Biochemical Sfp PPTase activity, qHTS | Potency, µM, most hits filed as inhibitors | 3.5% of 310,000 active | AID 1490, 2009;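 note: the enzyme is Sfp with the accession as filed and its product quenches rhodamine fluorescence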
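After 15 min at room temperature with compound, 15 nM Sfp received 5 uM rhodamine-CoA plus 12.5 uM BHQ-2-ybbR (50 mM Hepes pH 7.6, 10 mM MgCl2). Rate came from the fluorescence difference over 30 min, ex 525/em 598 nm.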
G9a inh – qHTS Assay for Inhibitors of Histone Lysine Methyltransferase G9a; AID 504332, 2011; Histone-lysine N-methyltransferase EHMT2 (Homo sapiens), Q96KQ7; 8.8% of 350,000 active; Potency, µM (doses to about 102 µM), usual class: inhibitors; G9a H3K9 monomethylation, AlphaScreen, 2 h; note: nearly all actives have a fitted effect of over 75% in size
Target sequence (Q96KQ7 913-1193 limits assumed): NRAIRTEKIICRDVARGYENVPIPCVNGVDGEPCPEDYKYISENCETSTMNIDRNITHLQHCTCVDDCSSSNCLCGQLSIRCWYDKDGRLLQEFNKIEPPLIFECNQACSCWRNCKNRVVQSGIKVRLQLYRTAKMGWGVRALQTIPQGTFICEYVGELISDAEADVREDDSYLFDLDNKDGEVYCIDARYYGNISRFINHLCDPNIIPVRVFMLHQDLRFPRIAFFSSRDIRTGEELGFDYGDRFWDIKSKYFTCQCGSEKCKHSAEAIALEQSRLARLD
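Signal arises when biotinylated H3K9 peptide, once monomethylated, bridges streptavidin donor and antibody-captured acceptor beads. Enzyme at 20 nM was preincubated 15 min with test compounds; peptide 500 nM and SAM 20 uM then reacted for 2 h.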
JMJD2A Tudor – qHTS Assay for Inhibitors of JMJD2A-Tudor Domain; Lysine-specific demethylase 4A (Homo sapiens), O75164; AlphaScreen JMJD2A-Tudor / H3K4me3 peptide binding; Potency, µM (series often up to 114 µM), hits mostly inhibitors; 4.4% of 390,000 active; AID 504339, 2011; note: nearly all actives have a fitted effect of over 50% in size
BAZ2B inh – qHTS Assay for Inhibitors of BAZ2B | Bromodomain adjacent to zinc finger domain protein 2B (Homo sapiens), Q9UIF8 | Potency, µM (top dose mostly 114 µM), most hits filed as inhibitors | 4.4% of 360,000 active | AlphaScreen BAZ2B-H3K14Ac peptide displacement; note: nearly all actives have a fitted effect of over 60% in size
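AlphaScreen displacement of biotin-H3(5-23)K14Ac peptide (50 nM final) from BAZ2B (50 nM final) in PBS pH 7.4, 0.01% Tween-20; complex preformed 30 min RT, then compounds (top 110 uM) 30 min RT, beads 20 min dark.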
Large screens that a line does not name were inactive; ! = a repeat was not active. Calls come from the whole dose curve; as a rule, active = well fitted curve in the direction sought with a large enough effect; inconclusive = small, poorly fitted or top-dose-only effect, or another doubt; inactive = no such curve, though single readings can be large; an effect the other way counts as inactive or inconclusive.

CCN(CC)CCCNC(=O)c1sc2nc3n(c(=O)c2c1C)CCCCC3	G9a inh inconclusive (no result: L3MBTL1 inh, Sfp inh)
COc1cc(-c2noc(CCC(=O)Nc3cc(C)ccc3C)n2)cc(OC)c1OC	none (no result: L3MBTL1 inh, Sfp inh)
Cc1ccc(NC(=O)CN2CCOCC2)cc1Cl	none (no result: L3MBTL1 inh)
CCC(=O)Nc1nc(C)c(-c2csc(Nc3cccc(O)c3)n2)s1	Sfp inh inconclusive, G9a inh 40µM, JMJD2A Tudor 40µM, BAZ2B inh inconclusive (no result: L3MBTL1 inh)
Cc1ccc(C(C)C)cc1OCCOCCN1CCCC1	HP1b binding inh inconclusive, G9a inh 12.6µM, JMJD2A Tudor 7.08µM, BAZ2B inh inconclusive (no result: L3MBTL1 inh)
COc1ccccc1CN1CC[C@@]2(CCCN(C(=O)c3cccc(F)c3)C2)C1	none (no result: L3MBTL1 inh, HP1b binding inh, JMJD2A Tudor, BAZ2B inh)
Nc1ccc(C(O)(C(F)(F)F)C(F)(F)F)cc1	JMJD2A Tudor inconclusive (no result: L3MBTL1 inh)
COCCCNC(=O)c1cc(S(=O)(=O)N2CCOCC2)ccc1SCc1cccc(OC)c1OC	Sfp inh 50.1µM, G9a inh 31.6µM (no result: L3MBTL1 inh)
COc1cc2c(cc1OC)C(c1ccccc1O)N(C1CC(=O)N(c3ccccc3)C1=O)CC2 (stereo not given)	Sfp inh inconclusive, G9a inh 8.9µM
CC/C=C\C/C=C\C/C=C\CCCCCCCC(=O)O	L3MBTL1 inh inconclusive, Sfp inh 79µM!, G9a inh 18µM!
CN(C)Cc1ccccc1-c1cc(-n2ccnc2)ncn1	Sfp inh 50µM (no result: L3MBTL1 inh, HP1b binding inh, G9a inh, JMJD2A Tudor, BAZ2B inh)
COc1ccc(C(=O)NC(=S)N2CCC(C)CC2)cc1	G9a inh 15.8µM (no result: L3MBTL1 inh)
COc1ccccc1N(C)S(=O)(=O)c1ccc(C(=O)N(CC(N)=O)C(C)C)cc1	BAZ2B inh 89µM (no result: L3MBTL1 inh)
O=S(=O)(N=C(NS(=O)(=O)c1ccc(Cl)cc1)c1ccccc1)c1ccc(Cl)cc1	none (no result: Sfp inh, G9a inh, BAZ2B inh)
COC(=O)c1ccc(N2C(=O)CC(Sc3n[nH]c(C)n3)C2=O)cc1 (stereo not given)	Sfp inh inconclusive, G9a inh 2µM
CCN(CC(=O)Nc1ccccc1OC)C(=O)c1ccc2[nH]c3c(c2c1)CC(C)CC3 (stereo not given)	JMJD2A Tudor inconclusive, BAZ2B inh inconclusive (no result: Sfp inh)
CCOC(=O)C1(C)/C(=N/Nc2ccc(Cl)cc2)C(=O)C(=O)N1c1ccccc1 (stereo not given)	HP1b binding inh inconclusive, G9a inh inconclusive, JMJD2A Tudor 16µM, BAZ2B inh 56µM (no result: L3MBTL1 inh)
O=C(c1ccco1)N1CCC2(CC1)CCN(c1ccccc1)CC2	none (no result: L3MBTL1 inh, HP1b binding inh, JMJD2A Tudor, BAZ2B inh)
CC(C)N1CSC(=S)N(Cc2ccccc2)C1	G9a inh 31.6µM
Cc1ccccc1NC(=O)Nc1nnc(N2CCCCCC2)s1	none (no result: L3MBTL1 inh, Sfp inh)
Cc1ccc(-c2nsc(SCC(=O)NCc3ccc4c(c3)OCO4)n2)cc1	none
CCc1ccccc1Nc1nn2c(=O)c3ccc(C(=O)NCc4cccs4)cc3nc2s1	BAZ2B inh inconclusive (no result: Sfp inh)
C=Cc1ccc2c(c1)N(C)C(=C)S2	Sfp inh 10µM, G9a inh 8.9µM, JMJD2A Tudor inconclusive
Cc1ccc(S(=O)(=O)Nc2cc(NC(=O)CN3CCOCC3)ccc2Cl)cc1	G9a inh inconclusive, BAZ2B inh 79µM
CC(=O)N1CCN(c2ccc(NS(=O)(=O)c3ccc(C)cc3)cc2)CC1	G9a inh 45µM (no result: L3MBTL1 inh)
Cc1ccc(O)c(Nc2c3ccccc3nc3ccccc23)c1	HP1b binding inh inconclusive, G9a inh inconclusive, JMJD2A Tudor inconclusive, BAZ2B inh 35.5µM (no result: L3MBTL1 inh)
Cc1ccc2ccc(S(=O)(=O)NCc3ccco3)cc2c1	G9a inh 35µM (no result: L3MBTL1 inh)
Cc1c(Cl)cccc1Nc1nc(NCCO)c2ccccc2n1	G9a inh 79.4µM (no result: L3MBTL1 inh)
CCCCCC(=O)Nc1nc(C)c(-c2csc(Nc3ccc(Cl)cc3)n2)s1	JMJD2A Tudor inconclusive, BAZ2B inh inconclusive
Cc1[nH]c2ccccc2c1SCc1ccccc1	none
Cc1c(-c2ccc(Br)cc2)[n+](=O)c2c(n1[O-])CCCCC2	none (no result: G9a inh)

Screening results deposited in PubChem by National Center for Advancing Translational Sciences (NCATS).
